Experimental data taken from PMC12136788.
Over roughly 24,000 sequences, “enrichment r” has its median near 0.99; the highest 2% begin near 3.7. The sample as a whole holds a higher share of the highest values than the screen did.

T1: UNK ZnF1-3 (human, UniProt Q9C0B0 31-174)
T1 sequence: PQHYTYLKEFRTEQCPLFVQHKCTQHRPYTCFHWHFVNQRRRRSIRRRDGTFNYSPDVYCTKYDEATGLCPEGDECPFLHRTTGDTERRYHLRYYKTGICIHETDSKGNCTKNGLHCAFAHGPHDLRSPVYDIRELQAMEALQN

B1: chr17:45747064:45747065:+_ENSG00000108424_ENST00000290158|hu_hu|hu_hu_hu_mus_True|38_98 (ssRNA)
RNA: GGGAGUUCUACAGUCCGACGAUCGCCCACAGUCCACGCAGCUGUAUCUCGAACAACUACACUGGGGUCUUUCAUUAGUUCUAUUAGGGUGGGCAUAGCCUGUAUAACUAAUGGUUUCAGUUGAUUAGGCUCUGGUCCUUCCAACAACAGAGGAUUGAGCAUCA
B2: chr1:244855233:244855234:+_ENSG00000121644_ENST00000302550|hu_mus|hu_hu_hu_mus_True|98_98 (ssRNA)
RNA: GGGAGUUCUACAGUCCGACGAUCCAUCAGAUGGUAGGCAUUGCCUUUAUACUCUUUCCCCAGUUCUUCUACAAUUUUCUCUAUAUCAUCUUCUAGAAAGUCCGUACUUCCUAGAACAACAGCUUCUUUAAAUUUAAAUGUUUCCAACAGAGGAUUGAGCAUCA
B3: chr3:10015032:10015033:+_ENSMUSG00000027533_ENSMUST00000029046|mus_mus|mus_mus_mus_hu_True|58_58 (ssRNA)
RNA: GGGAGUUCUACAGUCCGACGAUCGUUUUUACCAUCACAAGUGAUGAUACAAUCUGGCUUGGCCAUUGCGCCCAUUUUCCUAAGAGCUAUUCCCACUCCUAGCUCCUUCAUGUAUUCAUCAAAGCCUUUGCUGUCCACCAGGCGCAACAGAGGAUUGAGCAUCA
B4: chr14:102449733:102449734:+_ENSG00000197102_ENST00000360184|hu_mus|FALSE|FALSE (ssRNA)
RNA: GGGAGUUCUACAGUCCGACGAUCCAGCACCUGGAGCUUCUCGUACUCGUCGUCCCACGUCUGGAAGACUUCGAAGCAAGCCACCAUGACCUUUUCAAACUCUUCAUAGGCUACAUGCAUCAACUUCCGAGUGCCCAAGACCUUCAACAGAGGAUUGAGCAUCA
B5: chr7:107985766:107985767:+_ENSMUSG00000029461_ENSMUST00000049053|mus_hu|FALSE|FALSE (ssRNA)
RNA: GGGAGUUCUACAGUCCGACGAUCCCCUAGGUAAAUUUUUGUAAGCAAGGUGCCCACUAGGUAGGAAGGCUGCAUUUAAUGCUAAUUUACUGUAAGGUCUAGGGAAGUCCUUUCCGCUUCUCUGGGCCUCAGUUUCCUCAUCUGCAACAGAGGAUUGAGCAUCA
B6: 98287512_98287632_2604_3pUTR_ENSG00000180543_ENST00000322128|human|control|control (ssRNA)
RNA: GGGAGUUCUACAGUCCGACGAUCUACCUCCCCAGCUGUAUGUAGAAAAAUGUGGUUUUUCAGUUGUUUUCUCUGUGGUACUAUUUAAACAAAAUAAAAAAGAAUAAGGAAAGAAGGAAGGGGAAGGCAGAAGAGGAGGAAAGGCAACAGAGGAUUGAGCAUCA
B7: chr4:140213729:140213730:-_ENSG00000109390_ENST00000265500|hu_mus|FALSE|FALSE (ssRNA)
RNA: GGGAGUUCUACAGUCCGACGAUCGAAGCUGACUGUAUUAUUUCCAAAGUUUAUUCCAAUCCAUUUCUUCUUUUAUACUCCAAAACAUCUUCAUUGUGUGUUUGGAUGAGCUACAAGAUAAUGGUUAAAAUUAGAAAUGUGAGCCAACAGAGGAUUGAGCAUCA
B8: chr17:64801638:64801639:+_ENSG00000154229_ENST00000413366|hu_mus|hu_hu_hu_mus_False|28_38 (ssRNA)
RNA: GGGAGUUCUACAGUCCGACGAUCUAUAUAUAUAUAUACAUAUGUACACAUAUAUAGUAAAACCCUAGUUAAACGUGUAAAGUAGCCAUUCAUUUUUGAAAUUUUAUCUACAUUUAAAAAUUAAUAUAUCUGAUAGAGUGCCAGCAACAGAGGAUUGAGCAUCA
B9: chr4:136876768:136876769:-_ENSMUSG00000006699_ENSMUST00000051477|mus_mus|FALSE|FALSE (ssRNA)
RNA: GGGAGUUCUACAGUCCGACGAUCAAACAACAAACGUUUGUGGGGAUUUUUGUUUUUUUUUUUAAACAAAGAAAACAAAAACUAGCACUCAUUGCUUUUCAGACAAUACAUAAUUAUUCAAAAUUAACUAUUACUGGAAGGGCACAACAGAGGAUUGAGCAUCA
B10: chr10:57235669:57235670:-_ENSMUSG00000019877_ENSMUST00000020027|mus_hu|FALSE|FALSE (ssRNA)
RNA: GGGAGUUCUACAGUCCGACGAUCAAAUUGUGGAAUACAAUGUCUACACACAGAAUAAGGUUGGGGAAUUAAGCUGAAUUGUUAUAUUCCAUUCACAUUAAUAAAUAUUUUUAAAGAAGAAAUUGUAGAUUUUAAAAGCUUCAUCAACAGAGGAUUGAGCAUCA
B11: 48457567_48458910_1668_CDS_ENSG00000079387_ENST00000551330|human|control|control (ssRNA)
RNA: GGGAGUUCUACAGUCCGACGAUCGAGAACUUCAUCCUGAUUCCCAUUACGAAAUACAUUCUUUAUUUCUUUCUCCAUUUCCUCUGUAAUUUCAGGAAAUUCAUCUUCACUAUCAGUUAAUUUAUGACCUUUUUUUUGUGUUUCCAACAGAGGAUUGAGCAUCA
B12: chr14:57341393:57341394:-_ENSMUSG00000021938_ENSMUST00000022507|mus_hu|FALSE|FALSE (ssRNA)
RNA: GGGAGUUCUACAGUCCGACGAUCCUGAAUAUUCAGAAGCUAUAUGAAAUGUAGCUGGAAAUUCCGAUUUCACAGAACAUCAGUGGUUUAUACAAAUUAAACUCCCAUACCCUCCCACCCCCACAUAUACUACUCUAUCUACCCCAACAGAGGAUUGAGCAUCA
B13: chr14:49633609:49633610:-_ENSMUSG00000061244_ENSMUST00000162175|mus_mus|FALSE|FALSE (ssRNA)
RNA: GGGAGUUCUACAGUCCGACGAUCCAUUCAUUUUCUGACACCAACAUUUUCCAGGAUUAUAACAGUCAUGUAGGUUUAUAGAAUUUGAAAUUUAUAAAUUAAAGUAUAGAAUUCAACAUAACAGGGAAAAGAUAAAAAUACAGCCAACAGAGGAUUGAGCAUCA
B14: chr6:30403744:30403745:+_ENSMUSG00000029775_ENSMUST00000068259|mus_mus|motif|central (ssRNA)
RNA: GGGAGUUCUACAGUCCGACGAUCAGGAGAAGGCUAAACACUGAUUAUCUAUGGAUUUCGAUUGUGUGUGCUUUCACCUUGCGGCAGUGGAUAACGAAAGAUCAGUCAUACUUUUAAUCUAGAAAUGUUAAUAUUUUCAUCAUACAACAGAGGAUUGAGCAUCA
B15: chr16:35696996:35696997:-_ENSMUSG00000022848_ENSMUST00000023554|mus_mus|FALSE|FALSE (ssRNA)
RNA: GGGAGUUCUACAGUCCGACGAUCAAGACGGGUCCAGGAGCCAUGCAAUGAGUAUGUUUUUGUUUUUGUUUUUUUUAAAAAUCCAUUAUUUAUAGAAAGAAAUAGGUAUUGGCAAAAAUCUGUCCAAUCAAAUACAAUGACUUCCAACAGAGGAUUGAGCAUCA
B16: chr11:130013608:130013609:+_ENSG00000084234_ENST00000528499|hu_hu|motif|central (ssRNA)
RNA: GGGAGUUCUACAGUCCGACGAUCAGCAUGUGUCAGACAAUACAAUGGAAGUGGGGUUUCUGAUUAAUUUAAAAAAGAAAACGGCAUCAAAUAUCUGCAAUAGAUCAUUUUUUUCAUUUAAGGUUUAUAUAUCAUAUAUUGUUACAACAGAGGAUUGAGCAUCA
B17: chr14:62153831:62153832:-_ENSMUSG00000021930_ENSMUST00000100496|mus_mus|FALSE|FALSE (ssRNA)
RNA: GGGAGUUCUACAGUCCGACGAUCAUAUUUGUUUAAAUAAGAUUAAAUAAGUUGCCUAGAUCUUUUAAACCAAACCUCAGCAUGGUAUAAUGAAUACAUGGGUUCCUUGGACAACAAUUAGAAGCUCAGUGUUCAGCAUGUGUUCAACAGAGGAUUGAGCAUCA
B18: chr7:141450121:141450122:+_ENSG00000106028_ENST00000265304|hu_mus|hu_hu_hu_mus_True|68_68 (ssRNA)
RNA: GGGAGUUCUACAGUCCGACGAUCUCAUCCGUUCUAUGCCUUUUCUUUUGUCUGGUCACUCAGAAAUAUAAUAUUAUCAGCUAUGAUUGUUGUUGCUUGCCGCCUCACAUUGUUUUUAUCCAUGUACUCGCCAUAGUCCACUUUCAACAGAGGAUUGAGCAUCA
B19: chr11:80063784:80063785:+_ENSMUSG00000017686_ENSMUST00000092857|mus_mus|FALSE|FALSE (ssRNA)
RNA: GGGAGUUCUACAGUCCGACGAUCCAUUAGGUUUCUUCCAAGGAGAGACUGAAGAACUCCAGUUUUCCCACAGCCUUUCACUCCAAUUACAUUACACCUGAACACAUUUCUCUGAGUCUGUUUUUUCUGCAGGUCAAUCUUUUUCAACAGAGGAUUGAGCAUCA
B20: chr9:95013113:95013114:-_ENSG00000196305_ENST00000443024|hu_hu|hu_hu_hu_mus_False|58_58 (ssRNA)
RNA: GGGAGUUCUACAGUCCGACGAUCCUCAGUCAGAAAGGGCGUGUAAGGGGCCAUCAGUCUGCACAGAGAAAGCAGGACACUAAACAAUGUCUCCAGAGCCAUGACACAGUCUUCCACCCCACUCUCACCCUUUAACCUCCUCCUCAACAGAGGAUUGAGCAUCA
B21: 76184225_76186117_1027_CDS_ENSG00000119685_ENST00000298832|human|control|control (ssRNA)
RNA: GGGAGUUCUACAGUCCGACGAUCCCAUUUGUUUCCAUAAUCCUCCACUUCUGGAUCGUCACAACUGACGUAAUCUCCACUUUUCUUGUUGACACUGUAGUUUGUCAGAUGCAUGAACUGGUUCCGAAUGUUCUUGGCUCCUUGCAACAGAGGAUUGAGCAUCA
B22: chr11:31958201:31958202:+_ENSMUSG00000020297_ENSMUST00000020537|mus_mus|FALSE|FALSE (ssRNA)
RNA: GGGAGUUCUACAGUCCGACGAUCCCAUGAGUUUGUGCAAAUCUUGCAAGCUCACCAUUGAGUGGUACUCUGUGCAUUCCUAGUUGAGAAAUGCCAACAUCACCUUCCUCUCCAAAUCAGCCUUGCCUGCCAUCGCUGUGCUUCCAACAGAGGAUUGAGCAUCA

molecular target: T1, UNK ZnF1-3; experiment: nsRBNS (natural sequence RNA bind-n-seq); RBNS binding buffer (assumed for nsRBNS): 25 mM Tris pH 7.5, 150 mM KCl, 3 mM MgCl2, 0.01% Triton X-100, 500 ug/ml BSA, 20 U/ml SUPERase-In, 4 C; UNK is unkempt and MSI1 is Musashi-1; names of the RNAs are library labels; protein concentration not given here; high values mean tight binding

Binder | binding signal [enrichment R]
B1 | 0.573
B2 | 1.59
B3 | 0.594
B4 | 1.2
B5 | 0.876
B6 | 3.05
B7 | 1.21
B8 | 2.54
B9 | 0.695
B10 | 6.49
B11 | 0.373
B12 | 4.65
B13 | 5.9
B14 | 0.934
B15 | 2.16
B16 | 5.2
B17 | 0.982
B18 | 0.465
B19 | 0.484
B20 | 1.48
B21 | 0.4
B22 | 0.67
